From ChEMBL document CHEMBL3988442, “University of Dundee, Small-Polar-MMV Screening Library” (2021)
For some of these results: Measured potencies and affinities stand elsewhere.

Key:
Design in all cases: scale not given: direction of the effect not stated beside the values
[1] = biological target: Protein translocase subunit SecA (Escherichia coli (strain K12)) (UniProt P10408); assay: Assay to Identify E. coli SecA ATPase Inhibitors; assay type: functional; conditions: 30 µM
[2] = biological target: T1, Ubiquitin-activating enzyme e1, putative (Leishmania donovani (strain BPK282A1)) (UniProt E9BSI1); assay: Leishmania donovani Ubiquitin Activating Enzyme (LdE1); assay type: functional; conditions: 30 µM
T1 sequence (whole entry): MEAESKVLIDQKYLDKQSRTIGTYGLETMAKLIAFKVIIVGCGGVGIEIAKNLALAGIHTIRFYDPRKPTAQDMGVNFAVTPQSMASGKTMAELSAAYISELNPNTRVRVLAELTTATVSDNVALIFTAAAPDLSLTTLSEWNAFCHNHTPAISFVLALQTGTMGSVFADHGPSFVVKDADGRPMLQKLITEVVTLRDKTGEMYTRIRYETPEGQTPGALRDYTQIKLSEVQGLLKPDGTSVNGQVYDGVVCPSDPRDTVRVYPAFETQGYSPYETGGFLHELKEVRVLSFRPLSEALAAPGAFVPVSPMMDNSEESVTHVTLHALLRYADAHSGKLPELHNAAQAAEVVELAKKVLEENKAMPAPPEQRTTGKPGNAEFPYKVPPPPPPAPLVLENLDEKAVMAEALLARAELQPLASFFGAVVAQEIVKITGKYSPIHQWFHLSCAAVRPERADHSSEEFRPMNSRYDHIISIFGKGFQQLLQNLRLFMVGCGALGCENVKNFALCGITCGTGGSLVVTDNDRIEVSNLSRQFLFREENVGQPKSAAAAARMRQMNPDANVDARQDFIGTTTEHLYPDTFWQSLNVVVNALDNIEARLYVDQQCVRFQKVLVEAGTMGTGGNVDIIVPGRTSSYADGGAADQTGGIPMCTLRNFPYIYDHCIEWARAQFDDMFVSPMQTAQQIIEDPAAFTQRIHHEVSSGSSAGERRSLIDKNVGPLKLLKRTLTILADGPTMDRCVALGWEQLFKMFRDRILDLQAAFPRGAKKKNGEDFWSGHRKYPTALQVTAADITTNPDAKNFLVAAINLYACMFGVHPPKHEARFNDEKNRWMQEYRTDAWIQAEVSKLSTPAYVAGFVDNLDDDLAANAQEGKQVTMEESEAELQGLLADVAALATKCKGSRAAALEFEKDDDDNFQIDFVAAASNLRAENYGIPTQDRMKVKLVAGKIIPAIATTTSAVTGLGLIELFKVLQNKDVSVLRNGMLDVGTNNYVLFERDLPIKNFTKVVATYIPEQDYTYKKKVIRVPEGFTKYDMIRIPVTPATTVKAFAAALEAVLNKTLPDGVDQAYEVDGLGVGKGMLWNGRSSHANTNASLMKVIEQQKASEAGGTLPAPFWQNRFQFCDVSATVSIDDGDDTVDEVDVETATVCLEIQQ

[3] = biological target: AMP-activated protein kinase, AMPK (Homo sapiens) (UniProt P54646+O43741+P54619+Q9UGJ0+Q9Y478+Q13131+Q9UGI9); assay: AMP-dependent Kinase enzyme assay. An in vitro enzyme assay that detects ADP turnover that is directly proportional to AMPK activity. This uses naive AMPK that is activated during the assay with MK-8722; assay type: functional; conditions: 30 µM
[4] = biological target: Sialic acid-binding Ig-like lectin 9 (Homo sapiens) (UniProt Q9Y336); assay: Hs-Siglec9 ALPHAscreen SOP 20170721; conditions: 10 µM
Sequence of Sialic acid-binding Ig-like lectin 9 (Homo sapiens) (Q9Y336 whole entry): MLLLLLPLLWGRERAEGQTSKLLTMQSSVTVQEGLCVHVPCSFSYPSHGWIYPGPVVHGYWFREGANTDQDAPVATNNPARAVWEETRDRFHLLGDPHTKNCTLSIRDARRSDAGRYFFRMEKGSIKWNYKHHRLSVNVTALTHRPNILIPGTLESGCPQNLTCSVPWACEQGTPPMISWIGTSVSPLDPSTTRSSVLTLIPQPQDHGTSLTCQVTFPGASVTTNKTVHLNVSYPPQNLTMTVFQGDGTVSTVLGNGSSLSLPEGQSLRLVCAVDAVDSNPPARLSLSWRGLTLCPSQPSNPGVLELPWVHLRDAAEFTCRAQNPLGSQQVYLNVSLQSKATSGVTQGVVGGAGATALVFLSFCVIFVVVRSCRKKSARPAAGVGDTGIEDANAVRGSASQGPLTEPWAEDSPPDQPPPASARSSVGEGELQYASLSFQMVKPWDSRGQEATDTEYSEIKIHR

[5] = tested on: Trypanosoma cruzi; assay: Trypanosoma cruzi phosphomannomutase and mannose-1-phosphate guanylyltransferase assay; assay type: functional; conditions: 10 µM
[6] = biological target: T2, Arginase-2, mitochondrial (Homo sapiens) (UniProt P78540); assay: in vitro enzyme assay to detect the production of urea directly proportional to the activity of Arginase II; assay type: functional; conditions: 33.3 µM; also: in the data most compounds retested in dose-response had high values
T2 sequence (whole entry): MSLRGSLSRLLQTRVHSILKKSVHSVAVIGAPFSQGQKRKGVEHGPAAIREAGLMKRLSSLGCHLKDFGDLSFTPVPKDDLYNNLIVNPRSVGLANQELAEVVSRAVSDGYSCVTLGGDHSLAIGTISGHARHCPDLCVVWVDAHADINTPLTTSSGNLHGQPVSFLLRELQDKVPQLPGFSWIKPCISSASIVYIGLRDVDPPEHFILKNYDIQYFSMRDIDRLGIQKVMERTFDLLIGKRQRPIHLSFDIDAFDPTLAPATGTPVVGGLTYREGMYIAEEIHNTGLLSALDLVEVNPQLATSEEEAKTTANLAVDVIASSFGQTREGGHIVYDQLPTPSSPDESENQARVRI

[7] = biological target: T3, Proteasome subunit beta (Trypanosoma cruzi) (UniProt O96673); assay: Trypanosoma cruzi proteasome chymotrypsin-like activity (TcProtChymo) assay.; also: in the data most compounds retested in dose-response had high values; assay type: functional; conditions: 9.37 µM
T3 sequence (whole entry): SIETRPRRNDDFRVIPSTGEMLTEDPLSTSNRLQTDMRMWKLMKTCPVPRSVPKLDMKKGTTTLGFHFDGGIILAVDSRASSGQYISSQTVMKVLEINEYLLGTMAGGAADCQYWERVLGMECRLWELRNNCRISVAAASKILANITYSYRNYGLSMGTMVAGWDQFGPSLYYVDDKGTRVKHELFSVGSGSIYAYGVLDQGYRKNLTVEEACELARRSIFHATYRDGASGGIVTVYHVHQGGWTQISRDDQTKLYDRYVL

[8] = species: Homo sapiens; assay: To identify inhibition of the IFN signalling (Jak-Stat) pathway via expression of an eGFP reporter gene under the control of an IFN-stimulated response element (ISRE) containing MxA promoter.; assay type: functional; conditions: 30 µM
[9] = biological target: T4, Tyrosyl-tRNA synthetase, putative (Trypanosoma cruzi (strain CL Brener)) (UniProt Q4DSP6); assay: Trypanosoma cruzi tyrosyl tRNA synthetase (TcYRS) _High Tyrosine SOP; assay type: functional; conditions: 30 µM; also: in the data most compounds retested in dose-response had high values
T4 sequence (whole entry): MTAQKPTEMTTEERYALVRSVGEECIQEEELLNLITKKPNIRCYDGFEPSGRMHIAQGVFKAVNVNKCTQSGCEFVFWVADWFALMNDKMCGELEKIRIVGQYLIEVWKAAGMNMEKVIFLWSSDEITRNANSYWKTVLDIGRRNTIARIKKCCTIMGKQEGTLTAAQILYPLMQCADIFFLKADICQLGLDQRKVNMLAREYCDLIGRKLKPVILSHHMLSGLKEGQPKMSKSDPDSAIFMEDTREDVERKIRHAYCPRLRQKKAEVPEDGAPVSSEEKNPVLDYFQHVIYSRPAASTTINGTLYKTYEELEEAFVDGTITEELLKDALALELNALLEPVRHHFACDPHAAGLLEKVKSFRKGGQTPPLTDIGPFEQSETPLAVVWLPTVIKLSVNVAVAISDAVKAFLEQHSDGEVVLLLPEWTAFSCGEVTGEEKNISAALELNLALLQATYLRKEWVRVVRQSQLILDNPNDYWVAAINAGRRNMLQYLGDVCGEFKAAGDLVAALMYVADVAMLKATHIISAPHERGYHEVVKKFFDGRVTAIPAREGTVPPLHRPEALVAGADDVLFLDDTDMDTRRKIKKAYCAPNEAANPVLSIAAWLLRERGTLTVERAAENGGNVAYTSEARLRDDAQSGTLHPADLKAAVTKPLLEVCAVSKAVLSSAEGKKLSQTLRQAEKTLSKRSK

[10] = biological target: T4, Tyrosyl-tRNA synthetase, putative (Trypanosoma cruzi (strain CL Brener)); assay: Trypanosoma cruzi tyrosyl tRNA synthetase (TcYRS) SOP; assay type: functional; conditions: 30 µM
[11] = biological target: Chromo domain-containing protein 1 (Saccharomyces cerevisiae (strain ATCC 204508 / S288c) (Baker's yeast)) (UniProt P32657); assay: ScCHD-1 Enzyme Inhibition Assay; assay type: functional; conditions: 30 µM; also: in the data most compounds retested in dose-response had high values
Sequence of Chromo domain-containing protein 1 (Saccharomyces cerevisiae (strain ATCC 204508 / S288c) (Baker's yeast)) (P32657 whole entry, the tested form may be a part): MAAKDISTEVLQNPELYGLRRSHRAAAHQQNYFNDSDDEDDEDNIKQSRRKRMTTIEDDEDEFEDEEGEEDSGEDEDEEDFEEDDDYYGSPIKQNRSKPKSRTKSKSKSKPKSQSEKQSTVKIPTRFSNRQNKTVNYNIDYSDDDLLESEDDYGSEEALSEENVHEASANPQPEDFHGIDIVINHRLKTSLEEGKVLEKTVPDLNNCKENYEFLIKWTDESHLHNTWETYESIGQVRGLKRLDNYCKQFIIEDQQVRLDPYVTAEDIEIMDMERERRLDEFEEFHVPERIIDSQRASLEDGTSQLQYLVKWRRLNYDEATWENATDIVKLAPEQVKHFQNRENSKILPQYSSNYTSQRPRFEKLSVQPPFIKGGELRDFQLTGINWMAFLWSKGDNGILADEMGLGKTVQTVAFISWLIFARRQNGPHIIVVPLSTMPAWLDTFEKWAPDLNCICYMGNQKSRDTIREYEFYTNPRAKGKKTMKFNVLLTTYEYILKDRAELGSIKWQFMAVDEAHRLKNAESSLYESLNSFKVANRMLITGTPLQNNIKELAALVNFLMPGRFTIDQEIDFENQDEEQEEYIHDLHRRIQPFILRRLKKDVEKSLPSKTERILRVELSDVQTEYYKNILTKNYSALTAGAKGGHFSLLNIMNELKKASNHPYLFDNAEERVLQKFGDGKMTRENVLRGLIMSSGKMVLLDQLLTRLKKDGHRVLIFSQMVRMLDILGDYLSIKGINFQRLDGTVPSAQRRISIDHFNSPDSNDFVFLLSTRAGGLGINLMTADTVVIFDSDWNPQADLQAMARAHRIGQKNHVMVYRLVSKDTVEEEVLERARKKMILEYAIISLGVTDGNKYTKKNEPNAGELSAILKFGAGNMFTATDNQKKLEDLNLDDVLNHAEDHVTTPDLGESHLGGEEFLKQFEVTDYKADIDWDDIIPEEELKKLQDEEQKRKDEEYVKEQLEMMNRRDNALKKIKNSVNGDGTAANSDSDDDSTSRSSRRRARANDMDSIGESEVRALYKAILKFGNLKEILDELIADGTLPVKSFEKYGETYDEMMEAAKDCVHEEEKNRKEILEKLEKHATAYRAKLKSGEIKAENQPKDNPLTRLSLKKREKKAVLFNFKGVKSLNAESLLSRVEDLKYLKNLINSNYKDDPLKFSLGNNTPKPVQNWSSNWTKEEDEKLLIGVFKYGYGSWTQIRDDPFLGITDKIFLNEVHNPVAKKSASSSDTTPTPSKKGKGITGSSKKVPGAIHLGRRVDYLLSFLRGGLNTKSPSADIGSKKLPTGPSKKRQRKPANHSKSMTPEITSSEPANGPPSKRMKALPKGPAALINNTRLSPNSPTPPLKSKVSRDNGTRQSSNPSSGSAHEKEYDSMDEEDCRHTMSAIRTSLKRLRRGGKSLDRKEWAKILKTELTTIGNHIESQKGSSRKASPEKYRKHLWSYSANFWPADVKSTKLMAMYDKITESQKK

Sequence of Protein translocase subunit SecA (Escherichia coli (strain K12)) (P10408 whole entry): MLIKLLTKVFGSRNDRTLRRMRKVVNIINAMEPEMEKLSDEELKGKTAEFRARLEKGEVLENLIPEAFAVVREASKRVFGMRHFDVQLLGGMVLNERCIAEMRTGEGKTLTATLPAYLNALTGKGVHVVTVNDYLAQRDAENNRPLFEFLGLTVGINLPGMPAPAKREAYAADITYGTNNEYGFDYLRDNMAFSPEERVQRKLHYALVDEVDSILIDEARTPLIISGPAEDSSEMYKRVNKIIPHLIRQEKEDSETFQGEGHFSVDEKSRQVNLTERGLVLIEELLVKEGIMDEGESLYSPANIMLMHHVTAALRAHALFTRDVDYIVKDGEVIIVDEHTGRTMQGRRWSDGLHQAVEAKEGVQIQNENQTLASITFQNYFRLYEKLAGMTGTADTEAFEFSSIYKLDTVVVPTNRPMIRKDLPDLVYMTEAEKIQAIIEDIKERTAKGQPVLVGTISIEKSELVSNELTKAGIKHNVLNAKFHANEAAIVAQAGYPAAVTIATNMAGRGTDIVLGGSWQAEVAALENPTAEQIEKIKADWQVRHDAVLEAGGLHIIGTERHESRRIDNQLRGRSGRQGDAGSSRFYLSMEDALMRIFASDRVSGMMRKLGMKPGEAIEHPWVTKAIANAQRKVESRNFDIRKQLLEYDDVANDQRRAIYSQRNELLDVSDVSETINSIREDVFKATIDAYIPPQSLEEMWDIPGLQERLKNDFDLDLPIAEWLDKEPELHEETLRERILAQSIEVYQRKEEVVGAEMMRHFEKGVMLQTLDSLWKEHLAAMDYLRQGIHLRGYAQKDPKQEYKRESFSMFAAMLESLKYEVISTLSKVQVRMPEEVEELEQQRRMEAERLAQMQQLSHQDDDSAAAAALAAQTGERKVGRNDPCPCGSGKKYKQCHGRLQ

Compound | Percent Effect [1] | Percent Effect [2] | Percent Effect [3] | Percent Effect [4] | Percent Effect [5] | Percent Effect [6] | Percent Effect [7] | Percent Effect [8] | Percent Effect [9] | Percent Effect [10] | Percent Effect [11]
CC(=O)N1CCCN(Cc2csc(-c3ncccn3)n2)CC1 | -0.976% | 13.2% | -3.37% | -1% | -3.02% | 3.55% | 20.4% | 12% | 6.38% | 18.2% | -3.23%
O=C(NCCC1CCCO1)c1ccccc1N1CCOCC1 (stereo unspecified) | -4.55% | 2.74% | -1.11% | 12.4% | 4.56% | -5.99% | 10.7% | 8.12% | 10.4% | 18.5% | -2.02%
Cc1cccc(OCCC(=O)N2CCCN(C(N)=O)CC2)c1C | -5.63% | -63.3% | -5.53% | -0.36% | -9.54% | 3.8% | 3.85% | 27.5% | -3.45% | -8.86% | -6.9%
COCCc1noc(CN2CCCC(Cn3nc(C)nc3C)C2)n1 (stereo unspecified) | -3.69% | 16.2% | -5.81% | 6.95% | 0.472% | -7.62% | 3.6% | 8.21% | 10.3% | 23.5% | -11.8%
c1ccc(N2CCOC3(CCCN(c4nncs4)C3)C2)nc1 (stereo unspecified) | -3.17% | 7.79% | 3.64% | 2.14% | -1.28% | 3.23% | 14.4% | -6.63% | 3.17% | 8.97% | -7.1%
CN(C)C(C)(C)CNC(=O)C(C)(C)c1ccccc1F | -0.22% | 9.72% | -4.87% | 4.5% | -4.18% | -0.442% | 13.2% | 17.2% | 4.21% | -2.56% | 105%
FC(F)(F)Cc1noc(CN2CCCC2c2noc(C3CC3)n2)n1 (stereo unspecified) | -1.65% | 13.5% | -5.95% | 4.29% | 4.06% | -10.8% | 5.59% | 7.37% | 7.39% | 23.5% | -9.28%
Cc1cc(C)n(C2CN(CC(=O)NCC(C)(C)N3CCOCC3)C2)n1 | -1.83% | 8.86% | 2.81% | 2.3% | -1.13% | -0.645% | 8.92% | 20.1% | 5.21% | 15.2% | -7.96%
CO[C@H]1CCN(C(=O)Cc2ccccn2)[C@H]1Cc1ccncc1 | -0.476% | 16% | 1.42% | -1.93% | -4.53% | -2.56% | 8.02% | 7.43% | 3.19% | 11.5% | -2.72%
CCc1nc(CN2CCN(C(=O)CCc3ccccc3)CC2)cs1 | -6.36% | 19% | -2.93% | 5.39% | -1.95% | 2.8% | 16.5% | 3.67% | -1.04% | 17.7% | -23.8%
Cc1cc(C)n(C2CN(CC(=O)N(C)Cc3ccc(C)o3)C2)n1 | -4.24% | 5.26% | 17.1% | 6.03% | 2.82% | 3.55% | 9.49% | -0.498% | 34% | 28.6% | -4.43%
